Molecules are shown by their SMILES. Counter-ions that a name gives are not always drawn. Over roughly 2,000 compounds, “fractional viability relative to vehicle” has its median near 0.91; the lowest 2% begin near 0.045. Shown is part of a subset that was picked to be rich in the lowest values.

The test system of this assay is TYKNU. Nature of the assay: fractional viability relative to vehicle; TYKNU is a high-grade serous ovarian cancer line; higher = less growth inhibition. Conditions: 72 h. The method in brief: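 TYKNU control cells or lentiCRISPRv2 knockout derivatives were plated at 500 cells per well in duplicate into drug-stamped 384-well plates holding a ~2100-compound library at 2 or 10 μM. Culture was in RPMI 1640 with 10% FBS at 37 °C in 5% CO2, with 72 h of drug treatment. Viability was measured by Cell Titer Glo luminescence, and the averaged duplicate treatment wells were normalised to duplicate control wells at the same plate position.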

Setting [1] is: 2uM, genotype: DNM1L knockout (sgDNM1L #1).
Setting [2] is: 2uM, genotype: sgCTRLA1 (non-targeting control).
Setting [3] is: 10uM, genotype: DNM1L knockout (sgDNM1L #1).
Setting [4] is: 10uM, genotype: sgCTRLA1 (non-targeting control).

Turning to `COc1cc(OC)c2c(=O)[nH]c(-c3cc(C)c(OCCO)c(C)c3)nc2c1`, the fractional viability worked out at 1.15 under setting [1], 1.12 under setting [2], 0.973 under setting [3] and 1.03 under setting [4].

In the case of `CN(C)CCNC(=O)c1cccn2c(=O)c3cc4ccccc4cc3nc12`, the fractional viability reads like this: under setting [1], 0.389; under setting [2], 0.417; under setting [3], 0.107; under setting [4], 0.0609.

Consider `C=CC(=O)Nc1cccc(Nc2nc(Nc3ccc(OCCOC)cc3)ncc2F)c1`, for which the fractional viability is, setting by setting: under setting [1], 0.626; under setting [2], 0.721; under setting [3], 0.273; under setting [4], 0.297.

On to `Cc1cnc(Nc2ccc(OCCN3CCCC3)cc2)nc1Nc1cccc(S(=O)(=O)NC(C)(C)C)c1`, for which the fractional viability by setting is: under setting [1], 0.352; under setting [2], 0.378; under setting [3], 0.0362; under setting [4], 0.0573.

The molecule `Cc1cnc(Nc2ccc(N3CCN(C)CC3)cc2)nc1Nc1cccc(S(=O)(=O)NC(C)(C)C)c1` had a fractional viability under setting [1] of 0.363, a fractional viability under setting [2] of 0.472, a fractional viability under setting [3] of 0.0682 and a fractional viability under setting [4] of 0.0804.

On to `Cc1nc(Nc2cnn(C3CCNCC3)c2)nc2c1N(C)C(=O)c1cc3ccccc3cc1N2C`, for which the fractional viability was 0.723 under setting [1], 0.802 under setting [2], 0.376 under setting [3] and 0.51 under setting [4].

Regarding `CCN(CC)CCOc1ccc(C(=C(Cl)c2ccccc2)c2ccccc2)cc1` [Clomifene citrate], the fractional viability worked out at 0.751 under setting [1], 1.08 under setting [2], 0.178 under setting [3] and 0.479 under setting [4].

For the molecule `O=S(=O)(NCCSSCCNS(=O)(=O)c1cc(Cl)ccc1Cl)c1cc(Cl)ccc1Cl`, the fractional viability was 0.891 under setting [1], 0.899 under setting [2], 0.197 under setting [3] and 0.43 under setting [4].

In the case of `CN1CCN(Cc2ccc(Nc3ncc(Cl)c(Nc4ccccc4S(=O)(=O)N(C)C)n3)cc2)CC1`, the fractional viability by setting is: under setting [1], 0.22; under setting [2], 0.229; under setting [3], 0.234; under setting [4], 0.18.

For the molecule `Cc1cc(Nc2ncc(Cl)c(Nc3ccccc3S(=O)(=O)C(C)C)n2)c(OC(C)C)cc1C1CCNCC1`, the fractional viability under setting [1] amounted to 0.612, the fractional viability under setting [2] was determined as 0.403, the fractional viability under setting [3] was found to be 0.026 and the fractional viability under setting [4] amounted to 0.0128.

Turning to `O=C(O)c1cc2cccc([N+](=O)[O-])c2[nH]1`, the fractional viability is, setting by setting: under setting [1], 0.859; under setting [2], 1.09; under setting [3], 0.957; under setting [4], 0.802.

In the case of `CCCCNc1ncc2c(-c3ccc(CN4CCN(C)CC4)cc3)cn([C@H]3CC[C@H](O)CC3)c2n1`, the fractional viability is, setting by setting: under setting [1], 0.322; under setting [2], 0.41; under setting [3], 0.0773; under setting [4], 0.0599.

As to `C=CCc1cccc(/C=N/NC(=O)CN2CCN(Cc3ccccc3)CC2)c1O`, the fractional viability was 0.604 under setting [1], 0.671 under setting [2], 0.277 under setting [3] and 0.27 under setting [4].

For the molecule `Cc1[nH]nc2ccc(-c3cncc(OC[C@@H](N)Cc4ccccc4)c3)cc12`, the fractional viability is, setting by setting: under setting [1], 0.23; under setting [2], 0.212; under setting [3], 0.137; under setting [4], 0.0399.

With `CC[C@H]1OC(=O)C[C@@H](O)[C@H](C)[C@@H](O[C@@H]2O[C@H](C)[C@@H](O)[C@H](N(C)C)[C@H]2O)[C@@H](CCN2C[C@H](C)C[C@H](C)C2)C[C@@H](C)C(=O)/C=C/C(C)=C/[C@@H]1CO[C@@H]1O[C@H](C)[C@@H](O)[C@@H](OC)[C@H]1OC` [Tilmicosin], the fractional viability reads like this: under setting [1], 2.22; under setting [2], 1.13; under setting [3], 1.49; under setting [4], 1.11.

In the case of `CC(/C=C1\SC(=S)N(CC(=O)O)C1=O)=C\c1ccccc1` [Epalrestat], the fractional viability was determined as 0.92 under setting [1], 1.11 under setting [2], 0.89 under setting [3] and 1.03 under setting [4].

Take `CCOC(=O)[C@H]1O[C@@H]1C(=O)N[C@@H](CC(C)C)C(=O)NCCC(C)C` [Aloxistatin]: the fractional viability is, setting by setting: under setting [1], 0.853; under setting [2], 0.91; under setting [3], 0.817; under setting [4], 0.78.

`Cc1c[nH]c(/C=C2\C(=O)Nc3ccccc32)c1CCC(=O)O`: the fractional viability is, setting by setting: under setting [1], 0.91; under setting [2], 0.936; under setting [3], 0.874; under setting [4], 0.784.

For `CC(C)NCC(O)COc1cccc2ccccc12` (stereo not given) [Propranolol HCl], the fractional viability was 0.866 under setting [1], 1.12 under setting [2], 0.82 under setting [3] and 1.1 under setting [4].

Consider `CC(C)(C)NCC(O)COc1cccc2c1CCC(=O)N2` (stereo not given) [Carteolol HCl], for which the fractional viability was 0.876 under setting [1], 1.16 under setting [2], 0.838 under setting [3] and 1.14 under setting [4].

Turning to `CC(C)(Cc1ccc2ccccc2c1)NC[C@@H](O)COc1cccc(Cl)c1C#N`, the fractional viability reads like this: under setting [1], 0.854; under setting [2], 1.1; under setting [3], 0.585; under setting [4], 0.0354.

`NCc1c[nH]c(=S)n1[C@H]1CCc2c(F)cc(F)cc2C1` [Nepicastat (SYN-117) HCl]: the fractional viability was 0.973 under setting [1], 1.11 under setting [2], 0.953 under setting [3] and 0.993 under setting [4].

Regarding `NC1=N[C@@](c2cccc(-c3cncnc3)c2)(c2ccnc(C(F)F)c2)c2cccc(F)c21`, the fractional viability came out at 0.851 under setting [1], 1.01 under setting [2], 0.765 under setting [3] and 0.736 under setting [4].

For the molecule `CCCc1cc2c(N3CCN(C4=NCC(C)(C)S4)CC3)ncnc2s1` [MI-2 (Menin-MLL Inhibitor)], the fractional viability by setting is: under setting [1], 0.919; under setting [2], 0.869; under setting [3], 0.747; under setting [4], 0.665.

Regarding `CCOC(=O)c1cnc2ccc(-c3cncc(NS(=O)(=O)c4ccccc4)c3)cn12`, the fractional viability was determined as 0.176 under setting [1], 0.171 under setting [2], 0.183 under setting [3] and 0.108 under setting [4].

In turn, `O=C(c1ccccc1)c1ccc2nc(NC(=O)c3csc(C4CCN(c5ncnc6ccsc56)CC4)n3)[nH]c2c1` showed a fractional viability under setting [1] of 0.749, a fractional viability under setting [2] of 1.15, a fractional viability under setting [3] of 0.481 and a fractional viability under setting [4] of 0.328.

On to `CC(C)OC(=O)C1=CN(C(=O)c2ccc(F)c(F)c2)CC(C)(C)c2c1[nH]c1ccccc21`, for which the fractional viability by setting is: under setting [1], 0.991; under setting [2], 1.05; under setting [3], 0.865; under setting [4], 0.965.

For the molecule `CN1CCN(c2ccc(C(=O)Nc3n[nH]c4ccc(Cc5cc(F)cc(F)c5)cc34)c(NC3CCOCC3)c2)CC1` [Entrectinib (RXDX-101)], the fractional viability reads like this: under setting [1], 0.597; under setting [2], 0.771; under setting [3], 0.0511; under setting [4], 0.0303.

Take `CCc1cccc(CC)c1NC(=O)N1Cc2[nH]nc(NC(=O)c3ccc(N4CCN(C)CC4)cc3)c2C1`: the fractional viability turned out to be 0.538 under setting [1], 0.711 under setting [2], 0.359 under setting [3] and 0.462 under setting [4].

Take `CO[C@@H](C(=O)N1Cc2[nH]nc(NC(=O)c3ccc(N4CCN(C)CC4)cc3)c2C1)c1ccccc1`: the fractional viability is, setting by setting: under setting [1], 0.503; under setting [2], 0.521; under setting [3], 0.486; under setting [4], 0.427.
